Source: PubChem BioAssay AID1259312 (Keith Lab, Institute of Cancer Science, University of …, 2017)
Out of some 4,500 compounds screened, about 200 (4.4%) were called active. The sample as a whole holds a higher share of actives than the screen did. A number with no mark means an inactive call.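 Rule for the calls: active = cell survival measured by absorbance rises more than 2.5-fold over infected cells without compound; inactive = the rest.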

Assay: survival after telomere uncapping, modulators, primary screen, cell-based (AID 1259312);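 note: virus expresses mutant telomerase RNA that uncaps telomeres and kills cells; compound added 2 days after infection so exposure lasts 3 days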
Details: HCT116 + Ad-hTR-mut, MTT, 5 d; at 10 µM, hits give high values

Row | Structure (SMILES) | fold change
1 | COC1OC(C)C(OCc2ccccc2)C(O)C1O (stereo not given) | 1.93
2 | CC(C)c1ccc(C2[C@H]3CN(C)CC=C3C(C#N)=C(N)C2(C#N)C#N)cc1 (stereo not given in full) | 2.14
3 | CCn1c(=O)n(CC)c2cc(S(=O)(=O)NC3CCCCC3)ccc21 | 1.22
4 | O=c1cc(-c2ccc(O)c(O)c2)oc2cc(OC3OC(CO)C(O)C(O)C3O)cc(O)c12 (stereo not given) | -1.76
5 | O=S(=O)(c1ccc2ccccc2c1)N1CCc2ccccc21 | 1
6 | N#CC(C#N)=Cc1ccc(-c2cccc(C(F)(F)F)c2)o1 | 2.62 (active)
7 | CC(=O)Nc1sc2c(c1C(=O)O)CCCC2 | 2.88 (active)
8 | O=C(Nc1sc2c(c1C(=O)O)CCCCC2)c1cccs1 | -1.49
9 | O=C1CCCN1c1ccc(NS(=O)(=O)N2CCCCC2)cc1 | -1.3
10 | Cc1[nH]nc2c1C1(CCCCC1)C(C#N)=C(N)O2 | -1.09
11 | CS(=O)(=O)Nc1ccc(F)cc1F | -1.21
12 | Cn1c(=O)c2c(nc(NCCOc3ccc(Cl)cc3)n2C)n(C)c1=O | 1.16
13 | CCCCNC(=O)OCCSC(=S)NCCC | 2.45
14 | Clc1cccc(Cl)c1-c1noc(CSc2nc3ccccc3s2)n1 | -1.38
15 | c1csc(CNc2ccc(NCc3cccs3)cc2)c1 | 1.24
16 | C(=N\c1nccs1)/c1ccco1 | -1.62
17 | CC1(C)Nc2ccccc2-c2c1ssc2=S | 4.78 (active)
18 | CN=C1S/C(=C/c2cn(Cc3ccc(F)cc3)c3ccccc23)C(=O)N1C | -1.32
19 | CCCOc1ccc(N/C(N)=N/c2nc(C)cc(C)n2)cc1 | -3.48
20 | O=[N+]([O-])c1ccc(Cl)c(N2CCCC2)c1 | 2.03
21 | C=CCOC(=O)c1sc(NC(=O)c2cccs2)nc1C | -1.68
22 | N#CCS/C(SCC(=O)c1ccc2c(c1)OCO2)=C(/C#N)C(=O)c1ccc2c(c1)OCO2 | 2.84 (active)
23 | CCOC(=O)c1sc(N2N=C(C)/C(=C\c3ccc(C)o3)C2=O)nc1C | -1.12
24 | COc1ccc(C=Nc2nonc2N)cc1 | -2.59
25 | O=c1cc(-c2ccc(O)cc2)oc2c(O)c(O)ccc12 | 1.16
26 | O=c1ccc2ccccc2[nH]1 | -1.85
27 | Cc1ccc(-c2c(C#N)c(N)nc3c2CCCC3)c(C)c1 | 1.09

Row | Structure (SMILES) | fold change
28 | COc1cc2c(Cc3c4c5c(cc(OC)c(OC)c5c5c(OC)c(OC)ccc35)CCN4C)c3c4c(cc(OC)c(OC)c4c2cc1OC)CCN3C | -1.39
29 | CC(C)NC(=O)C(=O)NC1CC(C)(C)NC(C)(C)C1 | -2.38
30 | CC1CCCN(S(=O)(=O)c2cc(Cl)ccc2Cl)C1 (stereo not given) | 3.18 (active)
31 | CN(C)S(=O)(=O)Nc1cccc([N+](=O)[O-])c1 | 1.12
32 | Nc1ccc(S(=O)(=O)Nc2ccc(Cl)nn2)cc1 | 2.5 (active)
33 | CN(C)c1ccc(N2CC(=O)SC2=NC#N)cc1 | -2.16
34 | O=c1[nH]snc1N1CCOCC1 | -1.16
35 | O=C(c1cccs1)[C@H]1CCCC[C@H]1C(=O)O | 1.2
36 | O=[N+]([O-])c1cccc(N2Cc3ccccc3C2)c1 | -1.27
37 | S=C(Nc1ccccc1)N1CCCCC1 | -1.66
38 | CC1CCCN(S(=O)(=O)c2ccc(Cl)cc2)C1 (stereo not given) | 5.69 (active)
39 | S=c1[nH]nc(Cc2cccc3ccccc23)o1 | -2.84
40 | Nc1nnc(SCC(=O)N2CCCC2)s1 | 1.32
41 | COC(=O)c1nc2ccc(OC)cc2s1 | -1.15
42 | Nc1nonc1-c1ccccc1 | -1.8
43 | O=C(NCCC1=CCCCC1)C(=O)NCc1ccco1 | -1.07
44 | Cn1nccc1C(=O)Nc1nc2ccccc2s1 | -1.5
45 | O=S(=O)(NCC1CCCO1)c1ccc(Br)cc1 (stereo not given) | 3.1 (active)
46 | Cc1nc2ccccc2nc1C=O | -2.07
47 | O=S(=O)(NCCn1cccc1)c1ccc2ccccc2c1 | 1.09
48 | C=CCn1c(-c2ccc(OC)cc2)n[nH]c1=S | -2.14
49 | O=C(c1n[nH]c(=O)c2ccccc12)N1CCN(c2ccccn2)CC1 | -1.05
50 | c1ccc(-c2ccc3ccccc3n2)nc1 | -1.13
51 | CCN(CC)CCNc1ccc([N+](=O)[O-])cc1[N+](=O)[O-] | 3.5 (active)
52 | Cc1[nH][nH]c(=O)c1C1(C(C#N)C#N)C2CC3CC(C2)CC1C3 (stereo not given) | 2.9 (active)
53 | O=S(=O)(Nc1ccc(S(=O)(=O)Nc2ccccc2Cl)cc1)c1ccc2c(c1)OCCO2 | -1.07
54 | NC(=O)CSc1nnc(SCC(N)=O)s1 | -3.2

Row | Structure (SMILES) | fold change
55 | Nc1ccc(S(=O)(=O)Nc2ccccc2)cc1 | -1.09
56 | NNC(=O)c1cccc(C(=O)NN)n1 | 2.7 (active)
57 | COC(=O)C1=C(C)OC(N)=C(C#N)C1c1cccs1 (stereo not given) | -1.65
58 | NC(=O)CSc1cccc2cccnc12 | -2.76
59 | N#Cc1c(N)nc2c(c1-c1cccnc1)CCCCC2 | -6.99
60 | NNC(=S)Nc1ccccc1 | 2.03
61 | O=S(=O)(c1ccc(Br)cc1)N1CCCCCC1 | 1.7
62 | Nc1ncnc2c1ncn2[C@H]1C[C@H](O)[C@@H](COP(=O)(O)O)O1 | -1.8
63 | O=S(=O)(c1cc(Cl)ccc1Cl)N1CCc2ccccc2C1 | 1.42
64 | O=S(=O)(Nc1cc(Cl)c(Cl)cc1Cl)c1ccc(Cl)cc1 | 3.01 (active)
65 | O=[N+]([O-])c1cc(Cl)ccc1N1CCN(c2ccc(Cl)cc2[N+](=O)[O-])CC1 | 2.59 (active)
66 | CCOC(=O)c1c(NC(=O)C23CC4CC(CC(C4)C2)C3)sc2c1CCCCC2 | -1.2
67 | N#CC1=C(N)OC2=C(C(=O)CCC2)C1c1cc(F)ccc1F (stereo not given) | 2.83 (active)
68 | O=C(Nc1ccc(I)cc1)C1CC(=O)N(C2CCCCC2)C1 (stereo not given) | 2.18
69 | O=C(C(=O)N1CCc2ccccc21)N1CCc2ccccc21 | -1.35
70 | CCNC(=S)Nc1ccc(Br)cc1 | -2.77
71 | COc1ccc(S(=O)(=O)Nc2cc(Cl)c(Cl)cc2Cl)cc1 | 3.11 (active)
72 | CC1=C(C(=O)OCC2CCCO2)C(c2ccc(C)o2)C2=C(CCCC2=O)N1 (stereo not given) | 1.18
73 | O=[N+]([O-])c1c(Sc2nnnn2C2CCCCC2)ncnc1Sc1nnnn1C1CCCCC1 | 1.21
74 | COc1ccc(-c2nc(-c3cccnc3)no2)cc1 | -1.74
75 | NCC1NCCc2ccccc21 (stereo not given) | -1.4
76 | CC(C)=NNc1nccc2ccccc12 | -1.17
77 | CCOc1ccc2c(c1)-c1c(ssc1=S)C(C)(C)N2 | 5.41 (active)
78 | O=[N+]([O-])c1ccccc1-n1ccnc1 | -1.71
79 | Fc1ccc(-c2nc3sc(-c4ccc(F)cc4)nc3s2)cc1 | -2.41
80 | N#Cc1c(N)nc2c(c1-c1cccc(Br)c1)CCCCCC2 | -1.03
81 | COc1ccc(-c2cc(=O)c3ccc(O)cc3o2)cc1 | -1.7

Row | Structure (SMILES) | fold change
82 | Cc1cccc2c1N(C(=O)c1ccc(-c3ccccc3)cc1)C(C)(C)c1ssc(=S)c1-2 | -1.16
83 | O=c1[nH]nc(C[N+](=O)[O-])c2ccccc12 | 1.05
84 | c1ccc2c(c1)nnn2CN1CCN(c2ccc3c(c2)OCO3)CC1 | -1.48
85 | O=S(=O)(c1ccc(Cl)cc1)N1CCc2ccccc21 | 4.39 (active)
86 | O=C(O)CCSc1ncnc2ccccc12 | -3.11
87 | Oc1c(Br)cc(Br)cc1C=Nc1ccc(Cl)c(Cl)c1 | inactive
88 | Nc1ncnc2nc(SCCOc3ccccc3F)[nH]c12 | -1.17
89 | C(=Nc1ccc2[nH]ncc2c1)c1ccc2c(c1)OCO2 | -2.04
90 | O=C(Nc1ccc2c(c1)OCCO2)C1CC(=O)N(C2CCCCC2)C1 (stereo not given) | -1.27
91 | O=C(O)CNC(=O)c1cccs1 | 1.14
92 | O=S(=O)(c1ccc2c(c1)OCCO2)N1CCCCC1 | -1.44
93 | O=C1NC(=O)/C(=C\c2ccc(-c3cccc(C(F)(F)F)c3)o2)S1 | -1.8
94 | Clc1nc2ccccc2nc1-c1ccccc1 | -1.36
95 | Clc1[nH]nc2ccccc12 | 1.09
96 | O=[N+]([O-])c1cc(CN2CCCC2)c2cccnc2c1O | 3.06 (active)
97 | C1=NC(Cc2cccc3ccccc23)NC1 (stereo not given) | 4.23 (active)
98 | CCOC(=O)C1CCN(C(=O)N2CCOCC2)CC1 | -1.12
99 | S=c1[nH]nc(Cc2n[nH]c(=S)n2Cc2ccccc2)n1Cc1ccccc1 | 4.65 (active)
100 | CCOC(=O)c1c(C)nn2cc(-n3cc([N+](=O)[O-])cn3)cnc12 | 5.25 (active)
101 | COc1cc(CSC(=N)N)c([N+](=O)[O-])cc1OC | -1.68
102 | CC1(C)CC(NS(=O)(=O)c2ccccc2)CC(C)(C)N1 | -1.13
103 | Cc1cc(NC(=O)c2n[nH]c(=O)c3ccccc23)no1 | -1.69
104 | c1ccc(N/N=C2/C/C(=N\Nc3ccccc3)c3ccccc32)cc1 | -1.1
105 | O=c1c2ccccc2c2nc3c(c(-c4cccc(Br)c4)c12)c(=O)c1ccccc13 | -1.26
